Earlier results on 16 molecules are cited in PubChem BioAssay AID977611.

The whole screen tested about 3,900 compounds, of which about 3,900 (100%) were called active. No cut-off is given here; in the data, nearly all actives have Kd up to about 4200 µM. So high a share suggests a set chosen from earlier hits. The list shows a part of the results. Where a SMILES comes first, the peptide text is derived from it. Non-standard residues stand in square brackets, D forms with d. Square brackets hold non-standard residues; d marks the D form. Residues, ends and D or L forms follow the SMILES beside them. Peptide text beside a SMILES is read from it. [ ]: non-standard residue; d: D form. Orn(CH(NH2)2) = NC(N)NCCC[C@H](N)C(=O)O; pGlu = O=C1CC[C@@H](C(=O)O)N1

By Kd is commonly meant the concentration at which binding is half-saturated.

This data set in a line: PubChem AID 977611. The note with it: PDB protein-ligand complexes, literature Kd.

For `CC(=O)N[C@@H](CCCCN)C(=O)N[C@@H](CCCCN)C(=O)N[C@@H](CCCNC(N)N)C(=O)N[C@@H](Cc1ccc(O)cc1)C(=O)N[C@@H](CO)C(=O)N[C@@H](CCCNC(N)N)C(=O)N[C@@H](CCC(=O)O)C(=O)N[C@@H](Cc1ccccc1)C(=O)N[C@@H](CC(C)C)C(=O)N[C@@H](CC(C)C)C(=O)NCC(=O)N[C@@H](Cc1ccccc1)C(N)=O` (Ac-KK[Orn(CH(NH2)2)]YS[Orn(CH(NH2)2)]EFLLGF-NH2), the Kd (protein: EUKARYOTIC TRANSLATION INITIATION FACTOR 4E, PDB entry 4aza) is 103 nM (active). With H-AAAFSFKKSFKLSGFSFK-OH, the Kd (protein: Ca2+-Calmodulin, PDB entry 1iwq) was 8.8 nM (active). With `CC(=O)N[C@H](C(=O)N[C@@H](CCC(N)=O)C(=O)NCC(=O)N[C@@H](CO)C(=O)NCC(=O)N[C@@H](C)C(=O)N[C@@H](Cc1ccccc1)C(=O)NCC(=O)N[C@@H](CCCNC(N)N)C(N)=O)C(C)C` (Ac-VQGSGAFG[Orn(CH(NH2)2)]-NH2), the Kd (protein: Fab fragment of the mAb 106.3, PDB entry 3e8u) is 0.38 nM (active). Turning to `CC(C)C[C@H](NC(=O)[C@H](CCCNC(N)N)NC(=O)[C@H](CCCNC(N)N)NC(=O)[C@H](CCCCN)NC(=O)[C@H](C)NC(=O)[C@H](CO)NC(=O)CN)C(=O)N[C@@H](Cc1ccccc1)C(=O)NCC(=O)N[C@@H](CCC(=O)O)C(=O)O` (H-GSAK[Orn(CH(NH2)2)][Orn(CH(NH2)2)]LFGE-OH), under “protein: phospho-CDK2/cyclin A, PDB entry 1h28”, the Kd was 300 nM (active). For `Cc1n[nH]c(C)c1CCCOc1cc(C(=O)O)ccc1F`, the Kd (protein: Transthyretin (V122I mutation), PDB entry 4hiq) is 6.2 nM (active).

`OCCOCCOCCOCCOCCOCCOCCOCCOCCOCCOCCOCCOCCOCCOCCOCCOCCOCCOCCOCCOCCOCCOCCOCCOCCO`: the Kd reads like this: (protein: Prostaglandin-H2 D-isomerase L-PGDS C65A mutant, PDB entry 4oru) 210000 nM (active); (protein: Prostaglandin-H2 D-isomerase L-PGDS C65A-K59A double mutant, PDB entry 4orx) 297000 nM (active); (protein: Prostaglandin-H2 D-isomerase L-PGDS C65A-K59A double mutant, PDB entry 4ory) 297000 nM (active).

Consider `OC[C@@H]1O[C@@H](O[C@H]2[C@H](O[C@@H]3CO[C@@H](O[C@@H]4CO[C@@H](O)[C@H](O)[C@H]4O)[C@H](O)[C@H]3O)OC[C@@H](O)[C@@H]2O)[C@H](O)[C@H]1O`, for which the Kd (protein: SUGAR TRANSPORTER SOLUTE-BINDING PROTEIN, PDB entry 4c1t) is 70.8 nM (active). Consider `OC[C@@H]1O[C@@H](O[C@@H]2[C@@H](O)[C@H](O[C@@H]3CO[C@@H](O)[C@H](O)[C@H]3O)OC[C@H]2O)[C@H](O)[C@H]1O`, for which the Kd (protein: SUGAR TRANSPORTER SOLUTE-BINDING PROTEIN, PDB entry 4c1u) is 81 nM (active).

Turning to `Nc1[nH]c(=S)nc2nc[nH]c12`, the Kd (protein: 6-hydroxymethyl-7,8-dihydropterin pyrophosphokinase, PDB entry 4m5n) is 7500 nM (active). As for `CC(C)C[C@H](NC(=O)[C@H](CC(N)=O)NC(=O)[C@H](CC(C)C)NC(=O)[C@@H](NC(=O)[C@@H](NC(=O)[C@@H]1CCCN1C(=O)[C@H](CCCNC(N)N)NC(=O)[C@H](CCCCN)NC(=O)[C@@H]1CCCN1)[C@@H](C)O)[C@@H](C)O)C(=O)N[C@@H](Cc1ccccc1)C(=O)O` (HELM PEPTIDE1{P.K.[NC(N)NCCC[C@H](N[*:1])C(=O)[*:2]].P.T.T.L.N.L.F}$$$$V2.0), the equilibrium dissociation constant (Kd) (protein: Mitogen-activated protein kinase 8 isoform 4, PDB entry 1ukh) was 420 nM (active). As for H-PDYFL-OH, for the setting “protein: Serine/threonine-protein phosphatase 2A activator PTPA, PDB entry 4ny3”, the Kd is 49500 nM (active). On to `CC(C)C[C@H](NC(=O)[C@@H]1CCC(=O)N1)C(=O)N[C@@H](Cc1ccc(O)cc1)C(=O)N[C@@H](CCC(=O)O)C(=O)N[C@H](C=O)CC(N)=O` (tested in a mixture with another compound) ([pGlu]LYEN-aldehyde), for which the Kd (protein: Sortilin, PDB entry 4po7) is 85 nM (active). Take `C[C@H](NC(=O)[C@@H]1CCCN1)C(=O)N[C@@H](CCCNC(N)N)C(=O)N1CCC[C@H]1C(=O)N1CCC[C@H]1C(=O)N[C@@H](CCCCN)C(=O)N1CCC[C@H]1C(=O)N[C@@H](CCCNC(N)N)C(=O)N1CCC[C@H]1C(=O)N[C@@H](CCCNC(N)N)C(=O)N[C@@H](CCCNC(N)N)C(=O)O` (H-PA[Orn(CH(NH2)2)]PPKP[Orn(CH(NH2)2)]P[Orn(CH(NH2)2)][Orn(CH(NH2)2)]-OH): under “protein: SH3-domain of CIN85, PDB entry 2bz8”, the dissociation constant (Kd) was 2500 nM (active). Take `CC(C)C[C@H](NC(=O)[C@H](CCCCN)NC(=O)[C@H](CCCCN)NC(=O)[C@H](CC(C)C)NC(=O)[C@@H]1CCCN1C(=O)[C@H](CCCCN)NC(=O)[C@@H]1CCCN1)C(=O)N[C@@H](CCCNC(N)N)C(=O)N[C@@H](Cc1ccccc1)C(=O)N[C@@H](CC(=O)O)C(=O)O` (H-PKPLKKL[Orn(CH(NH2)2)]FD-OH): the Kd (protein: phospho-CDK2/cyclin A, PDB entry 1h25) is 1800 nM (active).

For the molecule `CC(C)C[C@H](NC(=O)[C@@H](NC(=O)[C@@H](N)[C@@H](C)O)C(C)C)C(=O)NCC(=O)N[C@@H](CCCCN)C(=O)N[C@@H](CCCNC(N)N)C(=O)N[C@@H](CCCCN)C(=O)O` (H-TVLGK[Orn(CH(NH2)2)]K-OH), the Kd (protein: IMPORTIN SUBUNIT ALPHA-1A, PDB entry 4b8p) was 140 nM (active). For the molecule `CC(C)C[C@H](NC(=O)[C@@H](NC(=O)[C@@H](N)CO)C(C)C)C(=O)NCC(=O)N[C@@H](CCCCN)C(=O)N[C@@H](CCCNC(N)N)C(=O)N[C@@H](CCCCN)C(=O)N[C@@H](CCCNC(N)N)C(=O)N[C@@H](Cc1cnc[nH]1)C(=O)O` (H-SVLGK[Orn(CH(NH2)2)]K[Orn(CH(NH2)2)]H-OH), the Kd (protein: IMPORTIN SUBUNIT ALPHA-1A, PDB entry 2yns) was 25 nM (active).
